Laboratory results taken from PubChem BioAssay (NCI).
Values joined by “and” are separate entries in the source; they are usually repeats but may differ in a detail not shown here. Equal entries are not always repeated. About 83,000 compounds went through this panel and 20% of them were active in at least one assay; those are over-represented in the sample as a whole.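 Testing used 96-well plates and a 48-hour single-concentration exposure. Example: -40 means 40% of the starting cells died.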 Active and inactive are the calls of the source. The calls were made as follows: active = growth percent below 10; inactive = the rest.

Assays:
Experiment in all cases: NCI-60 one-dose screen, 48 h (100 = growth as untreated, 0 = no growth, -100 = all killed)
Details in all cases: 10 µM unless noted
[1] = test system: EKVX NSCLC
[2] = test system: SN12C renal
[3] = test system: UO-31 renal
[4] = test system: TK-10 renal
[5] = test system: CAKI-1 renal
[6] = test system: A498 renal
[7] = test system: CCRF-CEM leukemia
[8] = test system: MOLT-4 leukemia
[9] = test system: ACHN renal

| Structure (SMILES) | growth [1] | growth [2] | growth [3] | growth [4] | growth [5] | growth [6] | growth [7] | growth [8] | growth [9] |
| --- | --- | --- | --- | --- | --- | --- | --- | --- | --- |
| CC1=CC(=O)C=CC1=Nc1ccc(N(C)C)cc1 | -44.9% (active) | 90.6% (inactive) and 46.4% (inactive) | 65.6% (inactive) and 50.7% (inactive) | 126% (inactive) and 115% (inactive) | 87.1% (inactive) and 67.3% (inactive) | 92.7% (inactive) and 121% (inactive) | -28.7% (active) | 50.4% (inactive) and 12% (inactive) | – |
| COc1ccc(S(=O)(=O)c2ccc(F)cc2)cc1 | 122% (inactive) | 97.8% (inactive) | 83.8% (inactive) | 95.4% (inactive) | 108% (inactive) | 108% (inactive) | 84.6% (inactive) | 92.3% (inactive) | 103% (inactive) |
| O=C(c1ccc(Cl)cc1)C1C(c2ccccc2)C1[N+](=O)[O-] (centres undefined) | – | 104% (inactive) | 74.8% (inactive) | 95.1% (inactive) | 99.1% (inactive) | 86.3% (inactive) | 103% (inactive) | 83.7% (inactive) | 111% (inactive) |
| N#CC1c2ccccc2C=CN1C(=O)c1ccccc1 (centres undefined) | 106% (inactive) and 92.7% (inactive) | 99.8% (inactive) and 94.3% (inactive) | 78.6% (inactive) and 97.8% (inactive) | 109% (inactive) and 115% (inactive) | 97.6% (inactive) and -6.46% (active) | 98.9% (inactive) and 148% (inactive) | 88.2% (inactive) and 130% (inactive) | 89.2% (inactive) and 125% (inactive) | 94.6% (inactive) and 90% (inactive) |
| CCNCc1ccccc1 | 111% (inactive) | 104% (inactive) | 86.7% (inactive) | 100% (inactive) | 101% (inactive) | 97.4% (inactive) | 121% (inactive) | 103% (inactive) | 110% (inactive) |
| CC(=O)Nc1cscc1NC(C)=O | 73.2% (inactive) | 89.1% (inactive) | 93.3% (inactive) | 97.8% (inactive) | 73.1% (inactive) | 92.9% (inactive) | 89.2% (inactive) | 111% (inactive) | 96.3% (inactive) |
| CCOCCC(=O)O | 98.8% (inactive) | 103% (inactive) | 102% (inactive) | 103% (inactive) | 102% (inactive) | 80.1% (inactive) | 98.9% (inactive) | 116% (inactive) | 110% (inactive) |
| CNc1ccc(Cl)cc1S(=O)(=O)c1ccccc1[N+](=O)[O-] | 103% (inactive) and 94.5% (inactive) | 89.8% (inactive) and 98.3% (inactive) | 91.8% (inactive) and 92.6% (inactive) | – | 84.6% (inactive) and 41.1% (inactive) | 118% (inactive) | 84.9% (inactive) and 93.3% (inactive) | 85.6% (inactive) and 103% (inactive) | 107% (inactive) and 97.9% (inactive) |
| CCCCNC(=O)c1ccccc1C | 94.9% (inactive) | 98.5% (inactive) | – | 97.5% (inactive) | 96.5% (inactive) | 126% (inactive) | 99.7% (inactive) | 98.5% (inactive) | 104% (inactive) |
| Cc1ccc([N+](=O)[O-])cc1Br | 101% (inactive) | 98.2% (inactive) | 92.1% (inactive) | 97.1% (inactive) | 101% (inactive) | 88.5% (inactive) | 105% (inactive) | 81.7% (inactive) | 98.3% (inactive) |
| Clc1ccc2c(c1)N(C1CCCN(Cc3ccccc3)C1)c1ccccc1S2 (centres undefined) | – | 39.7% (inactive) | 66.7% (inactive) | 98.6% (inactive) | 48.7% (inactive) | 70.6% (inactive) | 39.7% (inactive) | 70.3% (inactive) | 52.5% (inactive) |
